Tb PYK inh: blocks Trypanosoma brucei pyruvate kinase; Q57TT1; TbPYK enzyme, Kinase-Glo Plus ATP luminescence, 45 min; Potency, µM (series often up to 76.8 µM), without a hit: at the highest dose activity, negative = inhibition, actives largely listed as inhibitors; 410,000 tested, 0.12% active; AID 624173; also: % is scaled to controls: 0 for no effect and ±100 for the full control effect; nearly all actives have a fitted effect of over 50% in size
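Glycolytic pyruvate kinase of T. brucei was incubated with substrate, test compound and 130 uM ADP for 45 minutes at room temperature. Luminescent Kinase-Glo Plus signal was measured after 10 minutes.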
Giardia FBPA inh-1: blocks Giardia fructose-bisphosphate aldolase activity. A8B2U2. purified Giardia FBPA. Potency, µM (series often up to 59.6 µM), for inactives: top-dose activity, negative = inhibition, hits mostly inhibitors. 290,000 tested, 0.71% active. AID 2451; also: % is scaled to controls: 0 for no effect and ±100 for the full control effect; nearly all actives have a fitted effect of over 55% in size
Target sequence (A8B2U2 whole entry, looked up): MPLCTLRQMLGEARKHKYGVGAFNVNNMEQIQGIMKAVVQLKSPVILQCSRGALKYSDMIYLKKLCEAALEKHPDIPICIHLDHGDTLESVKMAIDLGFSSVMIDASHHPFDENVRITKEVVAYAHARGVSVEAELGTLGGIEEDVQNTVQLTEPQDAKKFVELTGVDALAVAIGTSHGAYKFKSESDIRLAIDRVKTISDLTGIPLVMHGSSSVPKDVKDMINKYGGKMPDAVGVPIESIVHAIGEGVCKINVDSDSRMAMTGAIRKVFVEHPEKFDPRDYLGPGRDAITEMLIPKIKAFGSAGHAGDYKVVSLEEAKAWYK
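40 nM FBPA preincubated 10 min at RT with compound (up to 57.5 uM final), then substrate plus GAPDH/TPI/NAD/arsenate coupling and diaphorase/resazurin added. Fluorescence read after 20 min at RT, 525/598 nm.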
RE007 growth inh: less growth of the S. pombe RE007 Vpr strain; AID 651644; S. pombe RE007 Vpr strain, BacTiter-Glo ATP luminescence, 24 h; 360,000 tested, 0.21% active; Potency, µM (top dose mostly 92.2 µM), without a hit: at the highest dose activity change, negative = less growth, actives largely listed as inhibitors; active = well fitted falling curve with a large enough effect; inconclusive = small, poorly fitted or top-dose-only effect; inactive = no such curve, though single readings can be large or run the other way; also: % is scaled to controls: 0 for no effect and ±100 for the full control effect; nearly all actives have a fitted effect of over 50% in size
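Fission yeast RE007 carrying one integrated HIV-1 vpr copy, seeded at OD 0.01 in PMG+AL medium with 23 nL pinned compound. Grown 24 h at 30 degrees; viability read by BacTiter-Glo luminescence after 5 min.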
LmPK inhibitor: LmPK (Leishmania mexicana) enzyme inhibition. purified LmPK, Kinase-Glo ATP luminescence, 1 h. Potency, µM (doses to about 57.5 µM), for the others: top-dose activity change, negative = inhibition, actives largely listed as inhibitors. 290,000 tested, 0.37% active. AID 1721; also: % is scaled to controls: 0 for no effect and ±100 for the full control effect
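qHTS format; LmPK 0.1 nM; substrates PEP 0.5 mM and ADP 0.1 mM. One-hour room-temperature incubation, then coupled luciferase luminescence; 0.5 nM enzyme wells mark activation.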
SARS PLP yeast: SARS-CoV PLP inhibition in yeast; S. cerevisiae expressing SARS-CoV PLpro, growth rescue; Potency, µM (doses to about 32.9 µM), for the others: top-dose activity, positive = growth rescue, usual class: activators; 330,000 tested, 0.19% active; calls by dose curve; also: 0% is about no effect; nearly all actives have a fitted effect of over 55% in size
Giardia growth: blocks growth of Giardia lamblia trophozoites; shares compounds with Giardia FBPA inh-1; Giardia lamblia trophozoite growth inhibition; Potency, µM (titrated, usually from 57.5 µM), without a hit: at the top dose activity change, negative = inhibition, hits mostly inhibitors; 1,500 tested, 5% active; AID 2785;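 also: trophozoites exposed to compound for 48 h at 37 °C; % is scaled to controls: 0 for no effect and ±100 for the full control effect; nearly all actives have a fitted effect of over 70% in size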
Mammalian tox: toxic to mammalian cells in Giardia aldolase counter-screen. shares compounds with Giardia FBPA inh-1. Potency, µM (doses to about 57.5 µM), for the others: at the highest dose viability change, negative = toxicity, most hits filed as inhibitors. mammalian cell viability counter-screen, qHTS. 1,500 tested, 4% active;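 also: Chinese hamster ovary cells used as mammalian cytotoxicity surrogate; viability measured as cellular ATP by luminescence; compound exposure lasted 48 h before reading; % is scaled to controls: 0 for no effect and ±100 for the full control effect; nearly all actives have a fitted effect of over 60% in size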
Giardia FBPA inh-2: confirmation of Giardia fructose-bisphosphate aldolase inhibitors; AID 2787; shares compounds with Giardia FBPA inh-1; 1,500 tested, 5% active; Potency, µM (titrated, usually from 57.5 µM), inactives show at the highest dose activity change, negative = inhibition, hits mostly inhibitors; purified Giardia aldolase enzyme activity, qHTS; also: % is scaled to controls: 0 for no effect and ±100 for the full control effect; nearly all actives have a fitted effect of over 45% in size
Rabbit FBPA inh: selectivity test for Giardia aldolase inhibitors: rabbit aldolase; Potency, µM (series often up to 57.5 µM), for inactives: top-dose activity, negative = inhibition, most hits filed as inhibitors; AID 2794; 1,500 tested, 4% active; shares compounds with Giardia FBPA inh-1; Rabbit muscle FBPA enzyme inhibition, selectivity counter-screen; also: % is scaled to controls: 0 for no effect and ±100 for the full control effect; nearly all actives have a fitted effect of over 60% in size
Target sequence (P00883 whole entry, looked up): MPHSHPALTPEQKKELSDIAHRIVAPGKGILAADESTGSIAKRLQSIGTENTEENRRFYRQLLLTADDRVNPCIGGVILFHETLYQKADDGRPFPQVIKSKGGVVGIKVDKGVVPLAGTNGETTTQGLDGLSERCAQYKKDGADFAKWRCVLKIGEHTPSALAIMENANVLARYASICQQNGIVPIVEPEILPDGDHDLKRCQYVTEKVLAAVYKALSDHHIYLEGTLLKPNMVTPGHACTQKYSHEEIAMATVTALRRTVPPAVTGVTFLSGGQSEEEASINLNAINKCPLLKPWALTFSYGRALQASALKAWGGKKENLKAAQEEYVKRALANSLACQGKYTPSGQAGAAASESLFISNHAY
GAPDH counter: GAPDH inhibition flagged for Giardia aldolase hits | 1,500 tested, 6% active | shares compounds with Giardia FBPA inh-1 | AID 2795 | GAPDH coupling enzyme counterscreen, biochemical, qHTS | Potency, µM (titrated, usually from 57.5 µM), inactives show top-dose activity change, negative = inhibition, usual class: inhibitors; also: % is scaled to controls: 0 for no effect and ±100 for the full control effect; nearly all actives have a fitted effect of over 55% in size
Numbers without * were called inactive; ? = inconclusive; · = not tested or not shown; ! = not active in a repeat; [ ] = remark or other dose. Sampled rows, rich in hits. Any-hit rate of the full collection: about 1.1%. Unless noted, calls follow the shape of the dose curve; as a rule, active = well fitted curve in the direction sought with a large enough effect; inconclusive = small, poorly fitted or top-dose-only effect, or another doubt; inactive = no such curve, though single readings can be large; an effect the other way counts as inactive or inconclusive. Potency is read from the fitted curve at half-maximal effect.

SMILES	Tb PYK inh	Giardia FBPA inh-1	RE007 growth inh	LmPK inhibitor	SARS PLP yeast	Giardia growth	Mammalian tox	Giardia FBPA inh-2	Rabbit FBPA inh	GAPDH counter
CCOC(=O)C1CCCN(Cc2ccc(OCc3ccccc3)cc2)C1 (stereo unspecified)	4%	28µM*	-13%	-2%	-3%	1%[10.4 µM]	21%	12%	8%	-7%
Cc1nn(-c2ccc(F)cc2)c(-n2cccc2)c1C(=O)N1CCN(c2ccccc2F)CC1	-2%	·	·	·	·	·	·	·	·	·
COC(=O)CNc1n[nH]c(=S)[nH]c1=O	-1%	?	23%	-1%	2%	·	·	·	·	·
COCCCOc1ccnc(CS(=O)c2nc3ccccc3[nH]2)c1C (stereo unspecified)	-18%	2µM*!	-11%[18.4 µM]	-10%	-18%	?	-22%	-15%	-10%	-5%
Cc1cccc(/C=N/NC(=O)Cn2nnnc2N)n1	1%	18µM*	11%	-4%	0%	11%	-3%	3%	8%	10%
Cc1cc(NC(=O)CSc2ncc(C(=O)Nc3ccc(F)cc3)c(=O)n2C)no1	-8%	·	·	·	·	·	·	·	·	·
CCN(CC(=O)Nc1ccccc1OC)CC(=O)Nc1ccccc1-c1ccccc1	16%	18µM*	-7%	0%	0%	28%	-23%	4%	-3%	16%
COC(=O)c1c(-c2cccs2)csc1NC(=O)c1ccc(Br)cc1	-27%	·	·	·	·	·	·	·	·	·
Cc1ccccc1NC(=S)NNC(=O)c1ccco1	-6%	7.9µM*	5%	-2%	2%	?	-9%	6%	-1%	2%
CCNC(=S)Nc1cc(OC)c(NC(=O)c2ccco2)cc1OC	1%	-6%	9%	-6%	2%	·	·	·	·	·
O=C(NC(=S)N1CCN(c2ccc(F)cc2)CC1)c1cccs1	5%	-1%	-30%	1%	-2%	·	·	·	·	·
COc1ccc(-n2c(CC3C(=O)N(C)c4ccc(C)cc43)nc3ccccc3c2=O)cc1 (stereo unspecified)	0%	·	·	·	·	·	·	·	·	·
CN1CCN(C(=S)c2ccc(N(C)C)cc2)CC1	?	16µM*	-4%	-8%	6%	?	23%	-16%	?	?
Cc1cccc(NC(=O)CN2C(=O)C3(SCC(=O)N3c3ccccc3)c3ccccc32)c1 (stereo unspecified)	5%	·	·	·	·	·	·	·	·	·
CC(C)c1ccc(S(=O)(=O)N2CCN(CC(=O)c3ccc(O)c(O)c3)CC2)cc1	·	13µM*	·	5%	-4%	20%	?	?	-28%	-2%
O=C(CN1CCN(S(=O)(=O)c2ccc(Br)cc2)CC1)c1ccc(O)c(O)c1	?	·	6%	1%	-2%	·	·	·	·	·
CN(C)C(=O)CNc1n[nH]c(=S)[nH]c1=O	-10%	16µM*	-3%	8%	0%	?	4%	3%	3%	7%
COC(=O)c1cc(OC)c(OC)cc1NC(=S)NC(=O)c1ccco1	-9%	13µM*	-3%	1%	-2%	18%	-16%	0%	3%	14%
COC1(C#CC2C=CC(OC(C)=O)C(COC(C)=O)O2)CCCCC1 (stereo unspecified)	·	0%[12.9 µM]	·	·	·	·	·	·	·	·
O=C(NC(=S)Nc1ccccc1[N+](=O)[O-])c1ccco1	7%	16µM*	-20%	0%	0%	35µM*	1%	-2%	-7%	3%
Cc1ccn2c(Nc3ccc4c(c3)OCO4)c(-c3ccco3)nc2c1	-11%	·	·	·	·	·	·	·	·	·
O=C(C1CCCN(Cc2ccccc2[N+](=O)[O-])C1)N1CCCC1 (stereo unspecified)	6%	28µM*	-16%	-4%	0%	?	3%	5%	4%	-1%
Nc1ccccc1-c1nnc2n1CCCCC2	-11%	-6%	1%	-8%	-6%	·	·	·	·	·
Cc1ccccc1NC(=O)c1ccco1	-1%	-2%	-17%	-1%	-2%	·	·	·	·	·
CCOC(=O)C1CCCN(CC(=O)c2ccc(F)cc2)C1 (stereo unspecified)	3%	16µM*	-6%	0%	1%	5%	5%	4%	5%	17%
SMILES	Tb PYK inh	Giardia FBPA inh-1	RE007 growth inh	LmPK inhibitor	SARS PLP yeast	Giardia growth	Mammalian tox	Giardia FBPA inh-2	Rabbit FBPA inh	GAPDH counter
Cc1cc(C)cc(OCC(=O)Nc2c(C)ccc3nsnc23)c1	2%	·	·	·	·	·	·	·	·	·
NC1=NN=C(N2N=C(c3ccccc3)CC2(O)C(F)(F)F)n2ncnc2C1 (stereo unspecified)	3%	?	-1%	-1%	0%	·	·	·	·	·
O=C(O)c1cc(O)c(O)c(O)c1	?	3.5µM*	·	·	·	-29%[38.3 µM]	40µM*	14µM*	20µM*	25µM*
CCOC(=O)c1sc2ccccc2c1S(=O)(=O)N1CCN(c2cccc(C)c2)C(C)C1 (stereo unspecified)	-7%	·	·	·	·	·	·	·	·	·
CC(C)OC(=O)CNc1n[nH]c(=S)[nH]c1=O	-1%	4.5µM*	-14%	1%	-2%	41%	-5%	6%	4%	6%
COc1ccc2c(c1)c(=O)c(S(=O)(=O)c1ccc(C)c(C)c1)cn2CC(=O)Nc1ccccc1	1%	·	·	·	·	·	·	·	·	·
CN1CCN(C(=S)c2ccc(Br)cc2)CC1	?	16µM*	-11%	5%	26%	-9%[10.4 µM]	2%	-26%	?	?
C=CCNC(=S)Nc1ccccc1-c1nnc2n1CCCCC2	-18%	13µM*	1%	7%	-1%	10%[10.4 µM]	-2%	1%	4%	19%
Cc1ccc(CN2CCCC(C(=O)N3CCCC3)C2)cc1 (stereo unspecified)	0%	25µM*	-9%	-4%	-2%	-4%[10.4 µM]	9%	6%	8%	5%
O=C(NC(=S)N1CCN(c2ccc(O)cc2)CC1)c1cccs1	-18%	13µM*	-4%	-5%	-1%	15%	14%	-19%	-2%	19%
Cc1[nH]n(-c2ccccc2)c(=S)c1C=Nc1ccc([N+](=O)[O-])cc1	2.8µM*	4.5µM*	39%	-26%	-10%	-1%[38.3 µM]	-8%	-23%	35µM*	?
O=C(O)/C=C/C(=O)Nc1ccc(O)cc1	-9%	?	-4%	-5%	-1%	16%[38.3 µM]	?	5.2µM*	?	5.8µM*
